In PubChem BioAssay:
The source made the active and inactive calls.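 Rule for the calls: active = inhibition above the hit cutoff set in the earlier primary screen (cut at about 27% in these data); inactive = the rest.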

What follows are compounds tested against Protein phosphatase methylesterase 1 (Homo sapiens) (UniProt Q9Y570) (assay: PME-1 inhibitor activity retest, confirmation, biochemical, fluorescence polarization, FP-Rh probe, triplicate (AID 2171;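 note: 0% = enzyme with DMSO and 100% = wells lacking PME-1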)). Conditions: recombinant PME-1, FP-Rh probe fluorescence polarization; at 5.9 µM; hits give high values.
Sequence of Protein phosphatase methylesterase 1 (Homo sapiens) (Q9Y570 whole entry, looked up): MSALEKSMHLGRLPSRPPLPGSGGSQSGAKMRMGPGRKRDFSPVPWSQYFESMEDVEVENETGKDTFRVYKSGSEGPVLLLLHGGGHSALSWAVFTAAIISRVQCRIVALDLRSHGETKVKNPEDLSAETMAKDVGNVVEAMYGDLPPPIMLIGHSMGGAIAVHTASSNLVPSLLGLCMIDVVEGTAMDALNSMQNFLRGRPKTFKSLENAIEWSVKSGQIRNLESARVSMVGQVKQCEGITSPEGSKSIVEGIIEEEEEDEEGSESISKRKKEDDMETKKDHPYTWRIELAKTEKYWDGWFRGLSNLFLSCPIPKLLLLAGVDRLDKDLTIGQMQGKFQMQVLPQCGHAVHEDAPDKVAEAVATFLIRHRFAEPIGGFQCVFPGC

inhibition, inactive:
Nc1cc(N)cc(-c2nc3ccccc3[nH]2)c1 3.51%
Cc1ccc(NS(=O)(=O)c2ccc3c(c2)C(=O)c2ccccc2C3=O)c(C)c1 24.5%
CCC(=Nc1ccc(N)cc1)C1=C(O)C(C(=O)OC)C(C)(C)CC1=O (centres undefined) 2.34%
Cc1cc(C)c2c(N)c(-c3nc4ccccc4[nH]3)sc2n1 3.16%
CN(C)c1ccc(NC(=O)Nc2ccc3snnc3c2)cc1 21%
CN(C)S(=O)(=O)c1cccc(NC(=S)NNC(=O)c2cc3ccccc3cc2O)c1 -1.97%
O=C(COc1ccccc1C(=O)N/N=C\c1ccc(O)c(O)c1)N/N=C/c1ccc(O)c(O)c1 -40.9%
CCn1c(=O)c2cc(C(=O)Nc3ccc(OC)cc3OC)sc2c2ccccc21 21.5%
CC(Sc1nnc(NC2CCCCC2)s1)C(=O)Nc1ccc2c(c1)C(=O)c1ccccc1C2=O (centres undefined) -4.4%
O=C(O)c1cccc(-n2c(/C=C/c3ccc([N+](=O)[O-])cc3)nc3ccccc3c2=O)c1 24.3%
CNS(=O)(=O)c1cc(C(=O)OCC(=O)NC2CCCc3ccccc32)ccc1Cl (centres undefined) 24.4%
Oc1c(Br)cc(C=Nc2ccc3nc(-c4ccccc4)[nH]c3c2)c(O)c1Br 5.82%

inhibition, active:
Brc1ccc(N=NNc2ccccc2)cc1 31.4%
Nc1c(C(=O)Nc2cccc(C(=O)O)c2)sc2nc3c(cc12)CCCC3 30.8%
O=C1c2ccccc2-c2onc3ccc(NCCCn4ccnc4)c1c23 163%
CCCCCCC(=O)Nc1nc(C)c(-c2csc(Nc3cc(OC)ccc3OC)n2)s1 65%
CCCOc1ccc(C2Nc3cccc4cccc(c34)N2)cc1 38.3%
CC1(C)CC(=O)C2=C(C1)N1C(=C(C#N)C2c2ccc(Cl)cc2)N=C(N)c2ccccc21 (centres undefined) 44%
O=C1c2cccc3c([N+](=O)[O-])ccc(c23)C(=O)N1c1ccc(Cl)cn1 34.9%
N#Cc1c(N)nc2c3c(sc(=N)c2c1N)NC(=O)CC3c1ccccc1 (centres undefined) 29%
CCCCN(CCCC)CCNC(=O)c1cn(CC)c2ccc(S(=O)(=O)N(C)C3CCCCC3)cc2c1=O 85%
CC1=NN(c2ccccc2)C(=O)C1N=Nc1cccc(O)c1 (centres undefined) 28.1%
Cc1ccc(/C=N/Nc2ccnc3cc(Cl)ccc23)c(C)c1 53.3%
CCOc1cccc(/C=C/c2ccc3cccc(O)c3n2)c1O 26.6%
